Compounds with a hit are over-represented: about 2.3% of the library has one in this group of screens.
TGFb SMAD3 inh: blocks TGF-b signaling; AID 588855; Potency, µM (highest dose often 46.1 µM), for the others: at the top dose activity, negative = inhibition, hits mostly inhibitors; hit rate 1.2% among 410,000; HepG2 CAGA-GFP TGF-b/SMAD3 reporter, GFP fluorescence, 18 h; TGF-beta stimulated, 500 pg/mL final; also: % is scaled to controls: 0 for no effect and ±100 for the full control effect; nearly all actives have a fitted effect of over 65% in size
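Cell-based qHTS in HEPG2 carrying a CAGA-GFP Smad reporter; compounds added before 500 pg/mL final TGF-beta, 18 h incubation at 37 degrees C, GFP fluorescence quantified per cell by imaging cytometry.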
HepG2 viability: kills HepG2 cells in TGF-b inhibitor counter-screen | Potency, µM (top dose mostly 46.1 µM), for the others: at the top dose activity change, negative = cytotoxicity, hits mostly cytotoxic | hit rate 0.76% among 410,000 | HepG2 CAGA-GFP viability, ATP luminescence, 18 h
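HepG2 CAGA-GFP cells (1000/well, DMEM with 1% FBS) received compound, then TGF-beta at 500 pg/mL final, and were incubated 18 hours at 37 degrees C. Viability was read by CellTiter-Glo luminescence. Media-only wells were set as complete cell-killing and DMSO as no toxicity.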
ATXN2 expr inh: ATXN2 expression inhibition; Potency, µM (doses to about 57 µM), for the others: at the top dose activity change, negative = inhibition, actives largely listed as inhibitors; HEK-293 ATXN2-luciferase reporter, luminescence, 24 h; hit rate 0.72% among 360,000; also: % is scaled to controls: 0 for no effect and ±100 for the full control effect; nearly all actives have a fitted effect of over 55% in size
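qHTS (up to 57 uM final) was run with 24 h compound exposure of reporter cells at 37 °C. Each well was multiplexed: SteadyGlo luminescence measured ATXN2-luciferase expression after a fluorogenic Gly-Phe-AFC viability readout (25 uM final).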
ATXN viability: viability counter-screen for ATXN expression inhibitors. S2 cells (HEK-293 line with an ATXN2-luciferase reporter) viability, CellTiter-Fluor protease fluorescence, 24 h. Potency, µM (highest dose often 56.7 µM), usual class: cytotoxic. hit rate 0.49% among 400,000; also: nearly all actives have a fitted effect of over 40% in size
Numbers without * were called inactive; i = inactive; ? = inconclusive; / = not tested or not shown; ! = not confirmed by another sample; [ ] = dose if it differs, or a comment. Calls follow the shape of the dose curve; as a rule, active = well fitted curve in the direction sought with a large enough effect; inconclusive = small, poorly fitted or top-dose-only effect, or another doubt; inactive = no such curve, though single readings can be large; an effect the other way counts as inactive or inconclusive. Potency is read from the fitted curve at half-maximal effect.

SMILES	TGFb SMAD3 inh	HepG2 viability	ATXN2 expr inh	ATXN viability
Cc1cncn1CCc1nc2c3ccccc3nc(SCC(=O)Nc3cccc(Cl)c3)n2n1	?	-34%	25µM*	16µM*
Fc1ccc(C(CCNCc2ccccn2)c2ccc(Cl)cc2)cc1 (centres undefined)	?	13µM*	-31%	i
COc1ccc(CN2CCN(Cc3c[nH]c4ccccc34)CC2)c(OC)c1	-12%	-27%	/	i
CC(C)[N+]1(C)[C@@H]2CC[C@H]1CC(OC(=O)[C@@H](CO)c1ccccc1)C2 (some centres undefined)	/	/	/	i
CCC[C@@H](C=O)NC(=O)[C@H](CC(C)C)NC(=O)[C@H](CC(C)C)NC(=O)OCc1ccccc1	/	/	1.5µM*	/
CC(C)CC(N)c1csc(Nc2ccc(C(=O)c3ccccc3)cc2)n1 (centres undefined)	18µM*	16µM*	?	?
O=S(=O)(NCC(Nc1ccc(Cl)cc1)c1ccccc1)c1ccccc1 (centres undefined)	?	16µM*!	?	/
CCC1(C2CCN(C(=O)c3csc(C(C)=O)c3)CC2)NC(=O)N(CCc2scnc2C)C1=O (centres undefined)	/	/	/	i
CCc1c2c(nc3ccc(OC)cc13)-c1nc3ccccc3c(=O)n1C2	-9%	-26%	/	/
Nc1ccn([C@@H]2O[C@H](CO)[C@@H](O)C2(F)F)c(=O)n1	/	/	32µM*	?
CNc1ccc(/C=C/c2ccccc2)cc1	-24%	-33%	/	/
Oc1ccc(CN2CCCCC2)c2cccnc12	3.2µM*	-60%	20µM*	13µM*
CCOC(=O)N1CCN(CCC(=O)c2ccc(Cl)cc2)CC1	?	-59%	-3%	i
Cc1cccc2sc(N(CCCN(C)C)C(=O)CCc3ccccc3)nc12	13µM*	-110%	?	i
Cc1[nH][nH]c(=O)c1C(c1c(C)[nH][nH]c1=O)c1cn(Cc2ccc(Cl)c(Cl)c2)c2ccccc12	13µM*	-19%	?	?
NN=C1c2cc(S(=O)(=O)NCCO)ccc2-c2ccc(S(=O)(=O)NCCO)cc21	16%	15%	/	/
COCCCNC(=S)N1CCN(c2nc(-c3ccc(Cl)cc3)cs2)CC1	-20%	-34%	/	i
O=C(Nc1ccccc1Cl)C1CCCN(S(=O)(=O)c2cccc3cccnc23)C1 (centres undefined)	-27%	-3%	/	i
CCCC(=O)NC(c1ccc(C)cc1)c1ccc2cccnc2c1O (centres undefined)	?	-18%	?	i
COc1cc2c(NC3CCN(C)CC3)nc(N3CCCN(C)CC3)nc2cc1OCCCCCN(C)C	?	-22%	/	/
CN(C)c1ccc2cc(C(=O)N[C@@H](CCCN=C(N)CCl)C(=O)NCc3ccccc3)ccc2c1	/	/	31µM*	/
O=C(Nc1ccc(Br)cc1)c1ccc(F)c(S(=O)(=O)N2CCc3ccccc32)c1	11µM*	-34%	/	/
Cc1nnc(N/N=C\c2ccc(-c3cccc(C(=O)O)c3)o2)n1N	10µM*	7.1µM*	?	i
O=C(O)Cn1nnc(-c2cccs2)n1	-3%	3.2µM*	1%	i
CCCN1C=CC(=C2C(=O)c3ccccc3C2=O)C=C1	5%	7.1µM*	?	?
SMILES	TGFb SMAD3 inh	HepG2 viability	ATXN2 expr inh	ATXN viability
CC(=O)NC(C)c1cc(Cl)c2ccccc2c1O (centres undefined)	?	-1%	-6%	i
O=C(Nc1ccc2nc3n(c(=O)c2c1)CCCCC3)c1cc([N+](=O)[O-])ccc1F	?	13µM*	?	/
Cc1ccc(CN2CC(C(=O)Nc3ncc(C)s3)CC2=O)cc1 (centres undefined)	?	-32%	16µM*	i
Cc1cccc(OCCCC(=O)Nc2nc3ccccc3[nH]2)c1	?	-6%	13µM*	i
CCC(=O)OCCNc1cc(Sc2nc3ccccc3s2)c2nonc2c1[N+](=O)[O-]	7.9µM*	13µM*	6.3µM*	8.9µM*
Cc1cc(Nc2cccc(Cl)c2)nc(NCc2ccccc2)n1	18µM*	-94%	-24%	?
COc1ccc(-c2csc3ncnc(Nc4ccc(OC)c(OC)c4)c23)cc1	10µM*	-41%	?	?
FC(F)Sc1ccc(NC(=S)NC(c2ccccc2)c2ccccc2)cc1	5.6µM*	11µM*	/	?
O=C(C[n+]1cccc(Br)c1)c1cccc([N+](=O)[O-])c1	38%	7%	/	/
CC(=O)N1CCC[C@H]1C(=O)NCC1Cc2cc(F)cc(-c3ccc(F)c(C)c3)c2O1 (some centres undefined)	/	/	/	i
O=C(NCc1ccccn1)c1cnn(-c2nccc(-c3cc4ccccc4o3)n2)c1C1CC1	/	/	/	i
NS(=O)(=O)c1ccc(S(=O)(=O)N2CCN(c3nc(-c4cccs4)nc4ccccc34)CC2)cc1	-27%	0%	/	/
CC1CCN(C(=O)Nc2ccc3nc(-c4ccco4)c(-c4ccco4)nc3c2)CC1	?	-3%	/	/
CC(NC(=S)Nc1ccc(OC(F)F)c(Cl)c1)C(C)(C)C (centres undefined)	13µM*	-36%	14%[11.3 µM]	i
O=C(C(=Cc1ccccc1)CN1CCCCC1)c1ccccc1	?	-101%	?	8.4µM*
Cn1c(=NC(=O)CCl)sc2ccccc21	?	11µM*	?	32µM*
CCn1nc(C)cc1C(=O)NCC1CCC2(CCN(Cc3ccccc3F)CC2)O1 (centres undefined)	/	/	/	i
O=C(/C=C/c1ccccc1)N1CCOCC1	4%	-4%	6%	i
O=C(CCCl)Nc1cccc2cccnc12	7.1µM*	-90%	/	/
COCc1cc(O)c(O)c(O)c1-c1c(COC)cc(O)c(O)c1O	-14%	-37%	/	/
Cc1ccc(Nc2nc(C)c(NC(=O)c3ccc(C)cc3)c(Nc3ccc(C)cc3)n2)cc1	14µM*	-18%	?	i
O=Cc1ccc2[nH]ccc2c1	-30%	-12%	/	/
Cc1ccc(OCC(O)Cn2c(=N)n(Cc3ccccc3)c3ccccc32)cc1 (centres undefined)	?	13µM*	?	?
COc1ccc(N=Nc2ccc(N)nc2N)cc1	-3%	-11%	49%	i
COC(=O)C1N2C(=O)N(C)[C@H](C(=O)OC)[C@H]2SC1(C)C (some centres undefined)	-2%	3%	/	/
N#Cc1cc(NC(=O)Nc2nnc(-c3ccncc3)s2)ccc1-c1cn[nH]c1	/	/	5%	/
O=C(Cc1ccc(S(=O)(=O)N2CCOCC2)s1)Nc1cc(C(F)(F)F)ccc1N1CCCC1	-29%	-13%	-30%	i
O=C1[C@H](Cc2ccccc2)NC/C=C\C[C@H](c2ccc(Cl)cc2)N1Cc1ccc(Cl)cc1	?	-61%	/	/
Cc1ccc2ncnc(NCc3ccco3)c2c1	6%	-16%	/	/

High-throughput results: PubChem BioAssay, National Center for Advancing Translational Sciences (NCATS)
